Molecules are shown by their SMILES. Screen size: about 69,000 compounds; about 950 (1.4%) showed an effect of 50% or more. The entries come from a sample that favours strong results as a whole.

Results on 89 molecules are retold here after ChEMBL document CHEMBL3988442, “University of Dundee, Small-Polar-MMV Screening Library” (2021).

For this test, the system named is Mycobacterium tuberculosis. The test can be described thus: Cornell M. t heat shock assay. Further: in the data most compounds retested in dose-response had high values. It is filed as functional, organism-based. Set-up: dose or concentration left out as unconfirmed.
For the molecule `CN(Cc1cn2c(n1)CN(CC1CC1)CC2)Cc1ccco1.O=C(O)C(F)(F)F.O=C(O)C(F)(F)F`, the “Percent Effect” value is given as 9.036%. Under `O=C(NC1CC1)C1=CC2(CCN(CC3CC3)CC2)c2ccccc21.O=C(O)C(F)(F)F` stands -12.48%; under `COCCNC(=O)c1cc(-c2cc[nH]n2)n2ccccc12.O=C(O)C(F)(F)F`, -6.749%. Consider `COCC(=O)N1CCCCC1c1ccnc(Nc2cnccn2)n1` (centres undefined), for which the “Percent Effect” value is reported as -6.25%.

On to `CNC(=O)C1Cn2ccnc2C2(CCN(Cc3cccs3)CC2)O1.O=C(O)C(F)(F)F.O=C(O)C(F)(F)F` (centres undefined), for which the “Percent Effect” value turned out to be -16.91%. The result for `Cc1cnn(CC2CN(Cc3nc(N)c4ccccc4n3)CCO2)c1` (centres undefined) reads 8.088%. With `O=C(O)C(F)(F)F.O=C(O)C(F)(F)F.O=C(O)C(F)(F)F.c1cncc(CN2CC[C@@H]3O[C@H](COCCN4CCCC4)CC[C@@H]32)c1`, the “Percent Effect” value is reported as -18.74%.

With `CNC(=O)[C@H]1C[C@@H]2CN(Cc3csc(C)n3)C[C@@H]2N1S(C)(=O)=O.O=C(O)C(F)(F)F`, the “Percent Effect” value is reported as 2.273%.

Consider `COCCN(C)c1ccc(NCc2cccnc2)nc1`, for which the “Percent Effect” value was 21.66%. As to `Cc1cnn(CC2CCCN2Cc2nccn2C)c1` (centres undefined), the “Percent Effect” value is given as 15.87%.

With `O=C(NCCC1=CCCCC1)c1cc(-c2ccc(O)cc2)n[nH]1`, the “Percent Effect” value stood at 57.62%. The result for `Fc1ccc(CN2CCOC[C@H](Oc3cccnc3)C2)cc1` reads -34.69%; that for `COc1cccc(Nc2nc(-c3ccncc3)nc3c2CNCC3)c1.Cl`, 9.794%. The result for `CCc1ccc(C2CCCN2C(=O)NCC(=O)NCC(C)C)o1` (centres undefined) reads -12.75%. On to `COc1ccc(Cl)cc1CS(=O)(=O)Cc1nc(C2CC2)no1`, for which the “Percent Effect” value is given as 45.18%.

In the case of `Cc1cnn(CCNCc2csc(-c3ncccn3)n2)c1`, the “Percent Effect” value was -10.75%.

Turning to `C=C/C=c1\c(=C/C)oc2c(NCc3ccccc3)nc(CC)nc12`, the “Percent Effect” value came out at 75.04%. The result for `Cc1cccc(CN2C[C@@H]3COC[C@]3(CNC(=O)c3ccccc3)C2)n1.O=C(O)C(F)(F)F.O=C(O)C(F)(F)F` reads -15.75%; that for `CC(C)(O)CCc1cccc(C(=O)NCc2cnn3cccnc23)c1`, -5.166%. The result for `c1cnn(CCNCc2csc(-c3ccc4c(c3)OCO4)n2)c1` reads 65.17%; that for `CO[C@H]1C[C@@H]2CN(C(=O)c3n[nH]c4c3CCCC4)C[C@@H]2C1`, -12.29%. The result for `Cc1cnn(CC(C)NCc2csc(-c3cccs3)n2)c1` (centres undefined) reads 37.01%. Regarding `Fc1cccc(Cl)c1CNCc1ccccn1`, the “Percent Effect” value amounted to 50.99%. The result for `CC(OCC1CC1)C(=O)Nc1nccn1Cc1ccccc1` (centres undefined) reads 81.58%; that for `O=C(O)C(F)(F)F.O=C(O)C(F)(F)F.O=C(O)C(F)(F)F.c1ccc(CN2CC[C@@H]3O[C@@H](COCCN4CCCC4)CC[C@@H]32)nc1`, -2.857%; that for `Cc1cccc(C2CCCN2Cc2nc(N)nc(N(C)C)n2)c1C` (centres undefined), 47.4%. With `Br.COc1ccc(C(=O)CN(C2=NCCCCC2)c2ccccc2)cc1`, the “Percent Effect” value is 22.41%.

For the molecule `COCCC(=O)N1CC2(CCN(Cc3ccccc3Cl)CC2)C1.O=C(O)C(F)(F)F`, the “Percent Effect” value turned out to be 12.96%. Under `Cc1cnn(CC2CCCN2Cc2nc3ccccc3nc2C)c1` (centres undefined) stands 7.151%; under `Cc1ccc(C(=O)N2Cc3c(CN4CCCCC4)nn(C)c3C2)cc1F.O=C(O)C(F)(F)F`, -32.35%. Turning to `Cc1ccc(C(C)NC(=O)CSCC(N)=O)cc1` (centres undefined), the “Percent Effect” value is listed as 15.53%. Consider `Cc1cc(C(=O)N2CCO[C@H]3[C@H](OCCN(C)C)CC[C@@H]32)c(C)[nH]1.O=C(O)C(F)(F)F`, for which the “Percent Effect” value is given as -25.69%. The result for `Cc1cccc(-c2nnn3c2COC(CNCc2nccs2)C3)c1.O=C(O)C(F)(F)F` (centres undefined) reads -29.09%; that for `Cc1cc(NC(=O)Cn2nc(C)c(C#N)c2N)ccc1Br`, -21.12%. With `COc1cc(C(=O)Nc2nc(C)no2)ccc1OC(F)F`, the “Percent Effect” value is on record as 79.09%. In the case of `Cc1ccoc1C(=O)N1CCn2nnc(COc3cccnc3)c2C1.O=C(O)C(F)(F)F`, the “Percent Effect” value is -27.69%. On to `O=C1CSc2ccccc2N1CC(=O)N1CCCCC1c1nccs1` (centres undefined), for which the “Percent Effect” value was found to be 95.25%. The result for `Cc1nc(CNCc2cccc(OC34CCCN(CC3)C4)c2)n[nH]1` (centres undefined) reads -9.099%; that for `O=C(O)C(F)(F)F.O=C(c1cccc(F)c1)N1CCC2(CC1)CC(N1CCOCC1)C2`, -0.407%. `CN(CCC(O)c1ccccc1)Cc1ccccc1C#N` (centres undefined): the “Percent Effect” value was 79.67%. The result for `O=S(=O)(CCO)CCc1ccccc1Cl` reads 17.45%. `Cc1noc(C)c1CCC(=O)N1CCN(CCn2cncn2)CC1`: the “Percent Effect” value turned out to be 78.74%. The result for `CCc1nc(CN2CCCN(C(=O)c3cn[nH]c3C)CC2)cs1` reads 14.33%; that for `Cc1cccc(C(=O)N2C[C@@H](C)[C@@]3(CCN(c4ccsc4)C3=O)C2)n1.O=C(O)C(F)(F)F`, 5.09%; that for `CN1C(=O)CC(c2ccccc2)C12CCN(CC1CC1)CC2.O=C(O)C(F)(F)F` (centres undefined), 1.497%. Regarding `c1ccc(O[C@H]2COCCN(Cc3cccc4c3OCO4)C2)cc1`, the “Percent Effect” value is -21.01%. On to `CC(c1cn2ccsc2n1)N1Cc2ncccc2C1=O` (centres undefined), for which the “Percent Effect” value is given as -27.43%.

On to `CN(C)CCN1CCC2(CCN(C(=O)c3cccc(F)c3)CC2)C1=O.O=C(O)C(F)(F)F`, for which the “Percent Effect” value is given as -26.99%. Under `Cc1nc(CN2CCC3(CCCN(Cc4cccnc4)C3)C2=O)cs1.O=C(O)C(F)(F)F.O=C(O)C(F)(F)F.O=C(O)C(F)(F)F` (centres undefined) stands -21.24%. As to `CCCc1nc(N2CCCCC2)c2c(n1)c(C)nn2CC`, the “Percent Effect” value was -7.298%. Under `Cl.c1ccc(CCNc2cccc(C3CCCNC3)n2)cc1` (centres undefined) stands -24.38%; under `O=C(O)C(F)(F)F.O=C(c1ncccn1)N1CCC2(CC1)COC(COc1ccccn1)C2` (centres undefined), -42.8%; under `CCS(=O)(=O)N1CC(=O)N(Cc2ccccc2OC)CC(O)C1` (centres undefined), 62.67%. Under `CC(C)c1cc2c(s1)NC(c1ccccc1)NC2=O` (centres undefined) stands 16.99%. `Cc1cccc(CN2C[C@@H]3COC[C@]3(COCC(=O)N(C)C)C2)n1.O=C(O)C(F)(F)F.O=C(O)C(F)(F)F`: the “Percent Effect” value is -9.127%.

Take `CCc1nc(CN2CCCN(C(=O)COCC3CC3)CC2)cs1`: the “Percent Effect” value is 155.1%. The result for `CC(=O)c1c(C)nn(CC(=O)Nc2ccc(F)cc2)c1C` reads 21.2%; that for `Fc1cccc(CN2C[C@@H]3CN(Cc4ccccn4)C[C@@H]3C2)c1.O=C(O)C(F)(F)F.O=C(O)C(F)(F)F`, 35.12%; that for `COc1ccc(NC(=O)Cn2nc(C)c(C)cc2=O)cc1`, 2.037%. Consider `Cc1nc2c(c(NCc3cc4ccccc4s3)n1)CCNCC2`, for which the “Percent Effect” value is recorded as -9.753%. On to `CN(C)CCO[C@@H]1CC[C@H]2[C@H]1OCCN2C(=O)COc1ccccc1.O=C(O)C(F)(F)F`, for which the “Percent Effect” value is given as 10.1%. Take `CCc1cc(=O)n(CC(=O)NCC2CCCO2)c(-c2cccc(F)c2)n1` (centres undefined): the “Percent Effect” value was determined as 19.5%. The result for `COCC1c2nnn(CC3CC3)c2CCN1C(=O)c1cc(C)[nH]c1C` (centres undefined) reads 70.57%. Under `CC1COC2(CCN(C(=O)Cc3ccncc3)CC2)C1.O=C(O)C(F)(F)F` (centres undefined) stands 19.29%; under `CC(C)=CCN1C(=O)[C@H]2CC[C@@H]1CN(c1ncccn1)C2`, -39.45%. Regarding `COCCn1ccc2ccc(C(=O)O)cc21`, the “Percent Effect” value is given as -0.8971%. Under `Cc1cc(-c2cnc(NCc3cccnc3)nc2C(C)(C)C)on1` stands 31.35%; under `CN(C)C(=O)N1CCC2(CCCN(CCOc3ccccc3)C2)C1.O=C(O)C(F)(F)F` (centres undefined), -6.162%.

On to `CNCCCNc1nc(C2CCCC2)nc2c1cnn2C`, for which the “Percent Effect” value was -14.72%.

As to `O=C(O)C(F)(F)F.O=C(O)C(F)(F)F.O=C(O)C(F)(F)F.c1ccc(CN2CC[C@@H]3O[C@H](COCc4ccncc4)CC[C@@H]32)nc1`, the “Percent Effect” value is 5.621%. The result for `Cc1cc(NC(=O)NCCc2ccccc2)n(C)n1` reads -19.68%; that for `Cc1ccc(CNC2CC3(CCN(CCO)CC3)c3ccccc32)s1.O=C(O)C(F)(F)F.O=C(O)C(F)(F)F` (centres undefined), 0.5733%; that for `Cc1cc2cc(C(=O)N3CC[C@H](O)[C@]4(CCCO4)C3)ccc2o1`, -15.2%. The result for `Cc1ccc(C(=O)N2CCC3(CCN3Cc3ccc(F)cc3)C2)cn1.O=C(O)C(F)(F)F` (centres undefined) reads 99.27%. The result for `Cl.c1nc(N2CCOCC2)sc1-c1cncn1CCCN1CCCCC1` reads -3.925%; that for `COCc1ccc(CN2CCC(O)(Cn3ccc4ncccc43)CC2)o1.Cl`, -9.994%; that for `CCc1noc(CSc2n[nH]c(-c3ccccn3)n2)n1`, 92.11%. Turning to `COc1ccc(NC(=O)NC(C)Cn2cccn2)cn1` (centres undefined), the “Percent Effect” value turned out to be 0.2337%. The result for `CC/N=c1\c(NC(=O)C(C)(C)C)c(O)oc2ccccc12` reads -10.16%; that for `CO[C@H]1C(=O)N(C)C2(CCNCC2)[C@@H]1C(=O)Nc1ccccc1`, 47.74%; that for `Cc1cc(CN2CCC(CNC(=O)c3nccc4ccccc34)C2)[nH]n1` (centres undefined), 59.25%. In the case of `O=C(O)C(F)(F)F.O=C(O)C(F)(F)F.c1cncc(CN2CCc3ncnc(C4CCOC4)c3CC2)c1` (centres undefined), the “Percent Effect” value came to -9.628%. For `CCC1=N[C@@]2(CC[C@@H]3CN(Cc4ccc(Cl)cc4)C[C@@H]32)C(=O)N1.O=C(O)C(F)(F)F`, the “Percent Effect” value is recorded as 4.216%. Under `CC(C)(C)c1cc(NC(=O)CN2CCCC2Cn2cccn2)on1` (centres undefined) stands 77.39%; under `O=C(CCN1CCC(C(=O)c2cc(F)ccc2F)CC1)NC1CC1`, -9.281%; under `Cn1c(C2CC2)nc2c1CCN(Cc1nc(-c3ccsc3)no1)C2`, 13.01%. As for `Cn1cccc1C(=O)N1CC[C@@H]2[C@@H]1CC(=O)N2CCN1CCOCC1.O=C(O)C(F)(F)F`, the “Percent Effect” value was -25.84%. Under `CC[C@H]1CN2CC[C@H]1C[C@@H]2CNC(=O)Nc1ccccc1` stands -5.923%. Under `O=C(O)C(F)(F)F.O=C(O)C(F)(F)F.c1cc(CN2CCc3ncc(CN4CCCCC4)n3CC2)cs1` stands -20.06%.
